The supplement of paper PMC11732987, “Enantioselective OTUD7B fragment discovery through chemoproteomics screening and high-throughput optimisation” (Communications Chemistry, 2025)

Tests used:
Experiment in all cases: log2 ratio of Biotin-Ahx-Ub-VS probe labelling (fragment/DMSO); higher = less target engagement (more negative = stronger competition), active = hit call of the paper (q ≤ 0.05, log2 ratio ≤ -1)
Conditions in all cases: compound concentration: 200 uM; treatment time: 3 h
USP34 = USP34 (UniProt Q70CQ2)
Sequence of USP34 (Q70CQ2 whole entry, the tested form may be a part): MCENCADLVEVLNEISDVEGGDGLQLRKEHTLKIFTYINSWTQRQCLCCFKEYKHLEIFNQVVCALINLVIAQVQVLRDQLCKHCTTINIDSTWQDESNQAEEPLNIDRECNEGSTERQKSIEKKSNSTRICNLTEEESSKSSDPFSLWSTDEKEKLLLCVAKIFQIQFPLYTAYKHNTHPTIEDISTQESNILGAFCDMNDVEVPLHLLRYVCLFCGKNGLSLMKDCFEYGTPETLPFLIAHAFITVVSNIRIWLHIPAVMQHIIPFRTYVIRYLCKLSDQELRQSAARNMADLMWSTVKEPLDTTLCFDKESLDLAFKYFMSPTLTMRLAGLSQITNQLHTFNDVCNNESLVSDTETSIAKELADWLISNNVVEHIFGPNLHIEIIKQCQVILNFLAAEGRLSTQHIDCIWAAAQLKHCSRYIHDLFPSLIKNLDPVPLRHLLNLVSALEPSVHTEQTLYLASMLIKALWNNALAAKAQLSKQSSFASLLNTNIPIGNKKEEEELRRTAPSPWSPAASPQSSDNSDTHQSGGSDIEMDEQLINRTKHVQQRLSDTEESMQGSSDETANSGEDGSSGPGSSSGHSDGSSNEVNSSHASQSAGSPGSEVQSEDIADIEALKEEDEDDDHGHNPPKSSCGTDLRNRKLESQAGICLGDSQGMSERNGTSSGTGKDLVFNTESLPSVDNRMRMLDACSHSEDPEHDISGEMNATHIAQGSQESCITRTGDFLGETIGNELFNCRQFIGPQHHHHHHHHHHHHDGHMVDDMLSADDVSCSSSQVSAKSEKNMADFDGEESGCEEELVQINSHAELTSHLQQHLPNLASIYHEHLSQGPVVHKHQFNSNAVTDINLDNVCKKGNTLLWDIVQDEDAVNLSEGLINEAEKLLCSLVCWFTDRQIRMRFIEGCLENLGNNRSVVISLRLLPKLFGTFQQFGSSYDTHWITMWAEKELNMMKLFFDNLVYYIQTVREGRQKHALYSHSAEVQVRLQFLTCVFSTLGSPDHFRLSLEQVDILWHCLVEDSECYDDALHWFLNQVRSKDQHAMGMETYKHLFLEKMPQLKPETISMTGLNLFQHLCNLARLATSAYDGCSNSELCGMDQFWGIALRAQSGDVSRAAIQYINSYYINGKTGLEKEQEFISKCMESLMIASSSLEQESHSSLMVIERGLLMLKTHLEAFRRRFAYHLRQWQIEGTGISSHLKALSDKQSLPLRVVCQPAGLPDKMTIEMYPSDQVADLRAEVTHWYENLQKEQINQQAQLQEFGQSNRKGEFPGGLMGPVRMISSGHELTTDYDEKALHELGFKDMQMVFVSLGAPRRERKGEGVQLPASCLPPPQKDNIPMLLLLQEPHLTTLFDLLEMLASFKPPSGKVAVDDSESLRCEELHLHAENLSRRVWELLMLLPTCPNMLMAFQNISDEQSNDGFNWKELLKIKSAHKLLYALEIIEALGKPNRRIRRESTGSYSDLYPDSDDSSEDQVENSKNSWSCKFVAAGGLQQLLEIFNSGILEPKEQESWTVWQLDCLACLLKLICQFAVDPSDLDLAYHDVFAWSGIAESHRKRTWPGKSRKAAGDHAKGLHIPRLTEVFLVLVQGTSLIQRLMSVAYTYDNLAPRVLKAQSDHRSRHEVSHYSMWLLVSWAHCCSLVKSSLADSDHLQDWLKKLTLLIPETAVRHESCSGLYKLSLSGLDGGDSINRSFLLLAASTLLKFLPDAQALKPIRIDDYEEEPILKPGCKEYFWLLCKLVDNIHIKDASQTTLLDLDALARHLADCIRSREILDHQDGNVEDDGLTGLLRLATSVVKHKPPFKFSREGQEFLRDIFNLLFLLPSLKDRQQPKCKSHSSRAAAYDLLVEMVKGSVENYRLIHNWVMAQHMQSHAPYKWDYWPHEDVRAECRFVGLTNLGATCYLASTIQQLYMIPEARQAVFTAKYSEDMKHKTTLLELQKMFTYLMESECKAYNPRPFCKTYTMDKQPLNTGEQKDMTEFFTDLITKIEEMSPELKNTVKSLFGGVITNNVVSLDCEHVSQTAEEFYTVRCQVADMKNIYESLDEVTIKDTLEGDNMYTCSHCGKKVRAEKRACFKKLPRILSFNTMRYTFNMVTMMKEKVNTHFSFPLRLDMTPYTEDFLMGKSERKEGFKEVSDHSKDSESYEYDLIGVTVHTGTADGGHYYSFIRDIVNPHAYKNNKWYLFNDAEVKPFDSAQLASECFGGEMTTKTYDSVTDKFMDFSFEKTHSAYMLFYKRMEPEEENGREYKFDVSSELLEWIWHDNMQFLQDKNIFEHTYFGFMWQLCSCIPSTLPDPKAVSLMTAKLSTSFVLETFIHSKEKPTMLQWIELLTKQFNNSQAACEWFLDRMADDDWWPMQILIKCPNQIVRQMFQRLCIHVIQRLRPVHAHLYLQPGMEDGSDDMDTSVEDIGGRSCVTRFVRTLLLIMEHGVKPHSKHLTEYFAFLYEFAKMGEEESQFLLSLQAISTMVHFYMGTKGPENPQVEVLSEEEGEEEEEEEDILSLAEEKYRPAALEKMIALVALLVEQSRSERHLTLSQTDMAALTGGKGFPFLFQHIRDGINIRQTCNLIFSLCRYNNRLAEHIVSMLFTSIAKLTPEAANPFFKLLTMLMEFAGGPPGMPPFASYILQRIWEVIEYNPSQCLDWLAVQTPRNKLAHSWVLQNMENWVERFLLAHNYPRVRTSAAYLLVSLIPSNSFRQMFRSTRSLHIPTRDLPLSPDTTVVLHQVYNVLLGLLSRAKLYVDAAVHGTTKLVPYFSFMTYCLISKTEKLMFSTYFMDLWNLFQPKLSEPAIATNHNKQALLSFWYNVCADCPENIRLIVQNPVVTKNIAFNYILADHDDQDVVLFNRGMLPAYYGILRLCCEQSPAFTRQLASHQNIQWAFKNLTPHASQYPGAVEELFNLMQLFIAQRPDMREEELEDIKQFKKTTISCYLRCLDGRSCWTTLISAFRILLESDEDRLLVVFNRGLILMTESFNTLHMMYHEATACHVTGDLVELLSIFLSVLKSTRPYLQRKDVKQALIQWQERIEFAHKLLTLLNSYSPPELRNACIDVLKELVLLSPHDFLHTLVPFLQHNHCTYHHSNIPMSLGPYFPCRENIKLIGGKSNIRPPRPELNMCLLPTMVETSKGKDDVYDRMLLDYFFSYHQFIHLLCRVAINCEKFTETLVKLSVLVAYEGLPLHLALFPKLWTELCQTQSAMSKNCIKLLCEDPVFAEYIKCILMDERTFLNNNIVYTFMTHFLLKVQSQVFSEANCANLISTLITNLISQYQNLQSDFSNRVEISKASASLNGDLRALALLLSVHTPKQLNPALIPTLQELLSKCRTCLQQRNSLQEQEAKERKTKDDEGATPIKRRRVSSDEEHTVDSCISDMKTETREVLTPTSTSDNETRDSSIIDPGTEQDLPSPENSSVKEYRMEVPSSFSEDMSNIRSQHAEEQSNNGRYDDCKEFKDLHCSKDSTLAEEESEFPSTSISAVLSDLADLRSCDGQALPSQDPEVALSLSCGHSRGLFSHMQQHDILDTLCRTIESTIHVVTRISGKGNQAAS
Summary of the method: (§1)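 HEK293T lysate (495 µg per sample, in Tris/CHAPS/IGEPAL buffer with protease inhibitors) was treated in triplicate with fragment at 200 µM or with DMSO for 3 h. It was then treated with Biotin-Ahx-Ub-VS (0.5 µM final) for 1 h. Labelled DUBs were NeutrAvidin-enriched, digested with LysC and trypsin, and run by diaPASEF LC-MS/MS. Spectronaut label-free quantities were global-median-normalised. Values are average log2 ratios fragment/DMSO by unpaired t-test, using proteins with ≥2 unique peptides.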

USP36 = target: T1, USP36 (UniProt Q9P275)
T1 sequence (whole entry): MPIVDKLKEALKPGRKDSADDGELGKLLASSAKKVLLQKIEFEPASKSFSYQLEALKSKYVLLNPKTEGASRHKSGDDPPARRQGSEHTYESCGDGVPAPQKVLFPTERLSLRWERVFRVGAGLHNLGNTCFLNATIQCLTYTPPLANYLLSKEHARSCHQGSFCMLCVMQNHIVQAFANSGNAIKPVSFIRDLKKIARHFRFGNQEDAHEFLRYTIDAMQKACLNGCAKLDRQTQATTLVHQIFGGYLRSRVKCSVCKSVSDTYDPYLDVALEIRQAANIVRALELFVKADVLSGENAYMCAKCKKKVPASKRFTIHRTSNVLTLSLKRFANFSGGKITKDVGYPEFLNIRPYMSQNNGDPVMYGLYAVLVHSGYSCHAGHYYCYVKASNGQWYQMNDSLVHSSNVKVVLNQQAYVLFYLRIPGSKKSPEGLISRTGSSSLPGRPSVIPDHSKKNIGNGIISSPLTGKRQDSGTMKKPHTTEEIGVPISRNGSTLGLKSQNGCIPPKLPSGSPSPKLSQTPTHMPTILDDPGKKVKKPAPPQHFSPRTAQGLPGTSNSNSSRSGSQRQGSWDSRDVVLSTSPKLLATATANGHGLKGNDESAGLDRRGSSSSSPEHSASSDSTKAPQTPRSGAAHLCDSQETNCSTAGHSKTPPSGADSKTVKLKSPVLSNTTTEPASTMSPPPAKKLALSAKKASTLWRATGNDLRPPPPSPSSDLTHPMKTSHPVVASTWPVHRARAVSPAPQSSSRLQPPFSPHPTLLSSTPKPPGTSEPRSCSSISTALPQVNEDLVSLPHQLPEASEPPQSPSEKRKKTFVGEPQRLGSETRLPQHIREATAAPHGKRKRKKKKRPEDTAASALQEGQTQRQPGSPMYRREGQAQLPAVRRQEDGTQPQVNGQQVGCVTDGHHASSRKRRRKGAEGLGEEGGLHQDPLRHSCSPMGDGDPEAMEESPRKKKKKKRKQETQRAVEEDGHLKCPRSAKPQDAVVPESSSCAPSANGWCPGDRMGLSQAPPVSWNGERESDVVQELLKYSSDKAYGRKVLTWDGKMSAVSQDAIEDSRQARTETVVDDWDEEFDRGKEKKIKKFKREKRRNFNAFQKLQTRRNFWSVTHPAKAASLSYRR
Summary of the method: as §1

USP38 = target: T2, USP38 (UniProt Q8NB14)
T2 sequence (whole entry): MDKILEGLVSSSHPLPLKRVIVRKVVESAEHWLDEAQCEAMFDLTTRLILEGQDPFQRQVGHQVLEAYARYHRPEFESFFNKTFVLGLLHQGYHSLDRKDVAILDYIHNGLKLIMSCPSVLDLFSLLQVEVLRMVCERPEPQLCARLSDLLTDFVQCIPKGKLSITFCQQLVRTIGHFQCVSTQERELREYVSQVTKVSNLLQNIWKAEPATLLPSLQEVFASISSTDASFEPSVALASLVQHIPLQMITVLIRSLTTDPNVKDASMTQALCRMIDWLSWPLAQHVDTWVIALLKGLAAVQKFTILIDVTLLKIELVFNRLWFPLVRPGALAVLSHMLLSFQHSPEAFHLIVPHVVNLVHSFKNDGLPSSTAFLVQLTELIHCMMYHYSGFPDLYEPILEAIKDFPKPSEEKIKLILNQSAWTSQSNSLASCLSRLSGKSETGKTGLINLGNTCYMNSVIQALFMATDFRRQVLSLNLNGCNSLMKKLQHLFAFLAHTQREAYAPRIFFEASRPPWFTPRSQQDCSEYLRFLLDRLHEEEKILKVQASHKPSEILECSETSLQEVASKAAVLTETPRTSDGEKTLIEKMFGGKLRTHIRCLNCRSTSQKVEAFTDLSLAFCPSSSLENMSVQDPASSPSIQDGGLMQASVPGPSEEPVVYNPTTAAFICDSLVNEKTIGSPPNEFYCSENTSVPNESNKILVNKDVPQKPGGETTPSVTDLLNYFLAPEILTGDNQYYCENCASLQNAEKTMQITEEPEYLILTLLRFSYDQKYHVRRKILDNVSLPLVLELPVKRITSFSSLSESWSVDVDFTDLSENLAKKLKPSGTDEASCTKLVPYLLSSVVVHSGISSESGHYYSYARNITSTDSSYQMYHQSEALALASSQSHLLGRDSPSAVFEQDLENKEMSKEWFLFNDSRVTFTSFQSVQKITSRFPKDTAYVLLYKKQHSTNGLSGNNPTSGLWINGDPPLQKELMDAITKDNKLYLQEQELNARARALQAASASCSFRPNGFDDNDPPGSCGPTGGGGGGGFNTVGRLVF
Summary of the method: as §1

USP39 = target: T3, USP39 (UniProt Q53GS9)
T3 sequence (whole entry): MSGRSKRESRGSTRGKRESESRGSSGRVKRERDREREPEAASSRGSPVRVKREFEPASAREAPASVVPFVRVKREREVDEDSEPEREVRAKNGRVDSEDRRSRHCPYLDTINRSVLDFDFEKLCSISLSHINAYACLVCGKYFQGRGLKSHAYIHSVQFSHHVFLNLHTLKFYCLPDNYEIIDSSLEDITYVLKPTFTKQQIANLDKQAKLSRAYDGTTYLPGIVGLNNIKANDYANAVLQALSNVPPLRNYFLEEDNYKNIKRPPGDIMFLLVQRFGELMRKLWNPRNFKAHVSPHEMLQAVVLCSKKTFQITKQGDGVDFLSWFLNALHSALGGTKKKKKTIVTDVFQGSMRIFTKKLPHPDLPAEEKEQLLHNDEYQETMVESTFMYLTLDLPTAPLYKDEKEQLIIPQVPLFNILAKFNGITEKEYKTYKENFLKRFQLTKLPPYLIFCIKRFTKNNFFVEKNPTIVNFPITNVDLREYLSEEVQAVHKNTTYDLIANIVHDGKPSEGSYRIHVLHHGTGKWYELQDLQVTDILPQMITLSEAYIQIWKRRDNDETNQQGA
Summary of the method: as §1

USP4 = target: T4, USP4 (UniProt Q13107)
T4 sequence (whole entry): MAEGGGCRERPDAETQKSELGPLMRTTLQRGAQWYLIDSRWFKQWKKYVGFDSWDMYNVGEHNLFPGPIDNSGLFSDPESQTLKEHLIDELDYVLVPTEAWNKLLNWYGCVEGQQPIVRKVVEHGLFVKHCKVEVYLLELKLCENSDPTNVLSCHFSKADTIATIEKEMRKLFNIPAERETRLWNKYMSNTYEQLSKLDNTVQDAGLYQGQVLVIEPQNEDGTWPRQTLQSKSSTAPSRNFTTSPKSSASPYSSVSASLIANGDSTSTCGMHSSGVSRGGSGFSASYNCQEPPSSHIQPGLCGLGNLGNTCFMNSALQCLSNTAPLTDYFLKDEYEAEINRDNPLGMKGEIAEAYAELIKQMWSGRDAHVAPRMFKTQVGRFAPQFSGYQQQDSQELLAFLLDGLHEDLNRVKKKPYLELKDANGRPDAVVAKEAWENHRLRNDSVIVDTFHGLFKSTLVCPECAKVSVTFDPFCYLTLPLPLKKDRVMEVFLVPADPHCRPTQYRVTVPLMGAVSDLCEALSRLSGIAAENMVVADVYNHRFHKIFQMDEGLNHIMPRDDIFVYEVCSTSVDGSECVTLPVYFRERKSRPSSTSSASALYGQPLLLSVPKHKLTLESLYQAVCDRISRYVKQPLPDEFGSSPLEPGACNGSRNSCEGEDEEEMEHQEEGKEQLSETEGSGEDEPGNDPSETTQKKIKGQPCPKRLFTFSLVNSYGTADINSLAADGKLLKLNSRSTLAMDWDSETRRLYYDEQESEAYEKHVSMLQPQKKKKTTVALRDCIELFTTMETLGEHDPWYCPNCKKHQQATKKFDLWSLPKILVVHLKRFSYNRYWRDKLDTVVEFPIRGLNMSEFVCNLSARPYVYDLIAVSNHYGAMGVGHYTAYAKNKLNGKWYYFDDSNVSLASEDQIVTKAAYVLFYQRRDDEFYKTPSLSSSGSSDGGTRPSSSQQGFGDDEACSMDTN
Summary of the method: as §1

Measured: log2 ratio of Biotin-Ahx-Ub-VS probe labelling

O=C(CCl)NCCC1=CCCCC1
inactive: USP34 0.0934 | USP36 -0.119 | USP38 -0.0475 | USP39 0.131 | USP4 0.0999
